Laboratory results as given in PubChem BioAssay (NCI).
This is part of a sample that, as a whole, favours compounds with a hit. Of some 83,000 tested, about 20% had one in any assay.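 Results are percent growth after 48 hours of single-concentration exposure. 100 means growth as in untreated cells, lower positive values show inhibition; negative values down to -100 show cell death.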 A number with no mark means an inactive call. Active and inactive are the calls of the source. The calls were made as follows: active = growth percent below 10; inactive = the rest.

Assays:
Test in all cases: NCI-60 one-dose screen, 48 h (100 = growth as untreated, 0 = no growth, -100 = all killed)
Conditions in all cases: 10 µM unless noted
[1] = test system: SR leukemia
[2] = test system: RPMI-8226 leukemia
[3] = test system: OVCAR-8 ovarian
[4] = test system: OVCAR-5 ovarian
[5] = test system: OVCAR-4 ovarian
[6] = test system: SK-OV-3 ovarian
[7] = test system: IGROV1 ovarian
[8] = test system: OVCAR-3 ovarian
[9] = test system: NCI/ADR-RES ovarian

For `NC(=O)Nc1cc(-c2cccc(F)c2)sc1C(=O)N[C@H]1CCCNC1`, the growth [1] was -6.47% (active), the growth [2] was 6.16% (active) and the growth [3] was -15.2% (active). The growth [4] was 2.28% (active), the growth [5] was 25.5% and the growth [6] was -46.4% (active). For the same molecule, the growth [7] was -50.5% (active), the growth [8] was -1.15% (active) and the growth [9] was 10%.
`FC(F)(F)c1ccc(CNc2ccc(Cc3c[nH]c4ncc(Cl)cc34)cn2)cn1` gave a growth [1] of 11.1%, a growth [2] of 26.3% and a growth [3] of 14.3%. The growth [4] was 30.5%, the growth [5] was 30% and the growth [6] was 16%. The growth [7] was 41%, the growth [8] was 41.6% and the growth [9] was 12.6%.
With `CNC(=O)c1c(C)oc2cc(Oc3ncnc4cc(OC)c(OC)cc34)ccc12` the growth [1] was 85.7%, the growth [2] was 105% and the growth [3] was 85.3%. For the same molecule, the growth [4] was 95.3%, the growth [5] was 78.3% and the growth [6] was 92.3%. The growth [7] was 95.2%, the growth [8] was 89.2% and the growth [9] was 95.1%.
In the case of `COc1cc(N2CCC(N(C)C)CC2)ccc1Nc1ncc(Cl)c(Nc2ccccc2P(C)(C)=O)n1`, the growth [1] is reported as 6.79% (active), the growth [2] is reported as 27.9% and the growth [3] is reported as 4.01% (active). For the same molecule, the growth [4] was 1.36% (active), the growth [5] was 18.2% and the growth [6] was -77.7% (active). The growth [7] was -24.5% (active), the growth [8] was 16.3% and the growth [9] was 78.1%.
`COc1cc2ncnc3c2cc1OCCCCCN(C)Cc1ccc(Br)cc1N3` gave a growth [1] of 21.6%, a growth [2] of 64.1% and a growth [3] of 41.9%. For the same molecule, the growth [4] was 50.1%, the growth [5] was 42% and the growth [6] was -4.09% (active). For the same molecule, the growth [7] was -8.59% (active), the growth [8] was 46.9% and the growth [9] was 46.7%.
With `N#Cc1c(NC(=O)c2ccco2)[n+]([O-])c2cc(F)c(F)cc2[n+]1[O-]` the growth [1] was 8.42% (active), the growth [2] was 17.8% and the growth [3] was 38.9%. The growth [4] was 119%, the growth [5] was 89.7% and the growth [6] was 99.4%. It also gave a growth [7] of 29.6%, a growth [8] of 102% and a growth [9] of 112%.
`CCNC(=O)C#Cc1ccc2c(C(=Nc3ccc(CN(C)C)cc3)c3ccccc3)c(O)[nH]c2c1` was tested, and the growth [1] was -13.6% (active), the growth [2] was 30% and the growth [3] was 48.3%. The growth [4] was 5.7% (active), the growth [5] was 51.9% and the growth [6] was 10.8%. The growth [7] was 5.41% (active), the growth [8] was 51% and the growth [9] was 54.3%.
In the case of `O=C(Nc1ccc(N=Nc2ccccc2)cc1)c1cccc2ccccc12`, the growth [1] is reported as 23.3%, the growth [2] is reported as 66.1% and the growth [3] is reported as 78.7%. For the same molecule, the growth [4] was 92.5%, the growth [5] was 75.8% and the growth [6] was 64.5%. It also gave a growth [7] of 80.4%, a growth [8] of 37.1% and a growth [9] of 49.3%.
With `COCc1c(-c2ccc(NC(=O)Nc3cc(C(F)(F)F)ccc3F)c(F)c2)c2c(N)ncnn2c1CN1CCOCC1` the growth [1] was -9.37% (active), the growth [2] was -33.1% (active) and the growth [3] was -28.6% (active). The growth [4] was -18.3% (active), the growth [5] was -6.98% (active) and the growth [6] was -34.8% (active). For the same molecule, the growth [7] was -21.6% (active), the growth [8] was 6.05% (active) and the growth [9] was -21.4% (active).
In the case of `COc1cc2c(Nc3ccc(Br)cc3F)ncnc2cc1OCC1CCN(C)CC1`, the growth [1] is reported as -6.08% (active), the growth [2] is reported as 26.8% and the growth [3] is reported as 27.6%. The growth [4] was 34.8%, the growth [5] was 36.4% and the growth [6] was -5.59% (active). For the same molecule, the growth [7] was -21.9% (active), the growth [8] was 42.4% and the growth [9] was 30.3%.
`Cc1cc2c(F)c(Oc3ncnn4cc(OC[C@@H](C)OC(=O)[C@H](C)N)c(C)c34)ccc2[nH]1` gave a growth [1] of 18.5%, a growth [2] of 47.1% and a growth [3] of 61.7%. For the same molecule, the growth [4] was 25.8%, the growth [5] was 65.5% and the growth [6] was 73.9%. It also gave a growth [7] of 20.8%, a growth [8] of 81.1% and a growth [9] of 90.5%.
Molecule `COc1ccc(COc2cc3oc(=O)c4cc(C(C)O)ccc4c3cc2OC)cc1` (centres undefined) has a growth [1] of 18.6%, a growth [2] of 68% and a growth [3] of 25%. The growth [4] was 86%, the growth [5] was 53.8% and the growth [6] was 40.5%. It also gave a growth [7] of 57.6%, a growth [8] of 58.6% and a growth [9] of 56.1%.
In the case of `C[C@@H](NC(=O)c1ncnc(N)c1Cl)c1ncc(C(=O)Nc2cc(C(F)(F)F)c(Cl)cn2)s1`, the growth [1] is reported as 57.5%, the growth [2] is reported as 71.9% and the growth [3] is reported as 64.5%. For the same molecule, the growth [4] was 31.3%, the growth [5] was 98.5% and the growth [6] was 93.6%. The growth [7] was 63.5%, the growth [8] was 95% and the growth [9] was 79.8%.
Molecule `CCN(CCCOc1ccc2c(Nc3cc(CC(=O)Nc4cccc(F)c4)[nH]n3)ncnc2c1)CCOP(=O)(O)O` has a growth [1] of 36.3%, a growth [2] of 91.5% and a growth [3] of 70.2%. For the same molecule, the growth [4] was 59.3%, the growth [5] was 79.9% and the growth [6] was 77.1%. It also gave a growth [7] of 62.4%, a growth [8] of 78.2% and a growth [9] of 98.3%.
With `CCN(CCO)CCCOc1ccc2c(Nc3cc(CC(=O)Nc4cccc(F)c4)[nH]n3)ncnc2c1` the growth [1] was 12.3%, the growth [2] was 72.5% and the growth [3] was 49.8%. The growth [4] was 20.7%, the growth [5] was 48.4% and the growth [6] was 68.3%. It also gave a growth [7] of 16.4%, a growth [8] of 44.4% and a growth [9] of 70.7%.
For `C/C(=C(/c1ccc(Cl)cc1)c1ccc(OCCN2CCCC2)cc1)c1ccccc1`, the growth [1] was 7.27% (active), the growth [2] was 42.8% and the growth [3] was 88.1%. The growth [4] was 64.7%, the growth [5] was 91.7% and the growth [6] was 121%. It also gave a growth [7] of 65.9%, a growth [8] of 91.8% and a growth [9] of 77.6%.
With `ClCc1ccc(-c2ccc(Cn3cnc4c(Cl)nc(Cl)nc43)cc2)cc1` the growth [1] was 8.65% (active), the growth [2] was -47.4% (active) and the growth [3] was -40% (active). The growth [4] was 57.8%, the growth [5] was 21.7% and the growth [6] was 87.8%. For the same molecule, the growth [7] was -64.4% (active), the growth [8] was -93.1% (active) and the growth [9] was 20.8%.
In the case of `Cc1nc(-c2cn3c(n2)-c2ccc(-c4cnn(C(C)(C)C(N)=O)c4)cc2OCC3)n(C(C)C)n1`, the growth [1] is reported as 30.1%, the growth [2] is reported as 39.3% and the growth [3] is reported as 32.9%. The growth [4] was 28.8%, the growth [5] was 62.5% and the growth [6] was -22.1% (active). For the same molecule, the growth [7] was -10.7% (active), the growth [8] was 24.5% and the growth [9] was 39.2%.
Work on `CC1(O)CC(c2nc(-c3ccc4ccc(-c5ccccc5)nc4c3)c3c(N)nccn23)C1` (centres undefined) yielded a growth [1] of 33.9%, a growth [2] of 31.8% and a growth [3] of 39%. It also gave a growth [4] of 41.3%, a growth [5] of 33.1% and a growth [6] of 13.5%. It also gave a growth [7] of 40.1%, a growth [8] of 56.6% and a growth [9] of 41%.
Molecule `CO[C@H]1C[C@@H]2CC[C@@H](C)[C@@](O)(O2)C(=O)C(=O)N2CCCC[C@H]2C(=O)O[C@H]([C@H](C)C[C@@H]2CC[C@@H](OP(C)(C)=O)[C@H](OC)C2)CC(=O)[C@H](C)/C=C(\C)[C@@H](O)[C@@H](OC)C(=O)[C@H](C)C[C@H](C)\C=C/C=C/C=C/1C` has a growth [1] of 13.1%, a growth [2] of 34.8% and a growth [3] of 34.3%. It also gave a growth [4] of 60.7%, a growth [5] of 28.6% and a growth [6] of 12.2%. The growth [7] was 24.4%, the growth [8] was 59.7% and the growth [9] was 51.4%.
In the case of `COc1ccc(-c2cc3c(C)nc(N)nc3n(C3CCC(OCCO)CC3)c2=O)cn1` (centres undefined), the growth [1] is reported as 1.95% (active), the growth [2] is reported as 3.64% (active) and the growth [3] is reported as -12.6% (active). The growth [4] was -18.8% (active), the growth [5] was -7.57% (active) and the growth [6] was -49.9% (active). The growth [7] was -36.9% (active), the growth [8] was -10.5% (active) and the growth [9] was -14.7% (active).
With `CNC(=O)c1cc(Oc2ccc(NC(=O)Nc3cc(C(C)(C)C)nn3-c3ccc4ncccc4c3)c(F)c2)ccn1` the growth [1] was -8.95% (active), the growth [2] was 0.22% (active) and the growth [3] was -30.2% (active). For the same molecule, the growth [4] was -3.54% (active), the growth [5] was -13.6% (active) and the growth [6] was -13.3% (active). For the same molecule, the growth [7] was -20.2% (active), the growth [8] was 1.66% (active) and the growth [9] was -23.1% (active).
For `O=C1C=CC2(NN=C(c3ccccc3)N2c2cccc(Cl)c2)c2cccc(O)c21` (centres undefined), the growth [1] was 49.9%, the growth [2] was 57.4% and the growth [3] was 63.1%. For the same molecule, the growth [4] was 52.8%, the growth [5] was 59.3% and the growth [6] was 92.5%. It also gave a growth [7] of 70.4%, a growth [8] of 36.6% and a growth [9] of 56%.
`Cc1ccc(F)c(NC(=O)Nc2ccc(-c3cccc4[nH]nc(N)c34)cc2)c1` was tested, and the growth [1] was 4.39% (active), the growth [2] was 9.63% (active) and the growth [3] was 9.41% (active). For the same molecule, the growth [4] was 21.4%, the growth [5] was 21.1% and the growth [6] was 52.1%. It also gave a growth [7] of 10.1%, a growth [8] of 33.2% and a growth [9] of 26%.
For `O=C(/C=C/c1ccc2c(c1)OCO2)c1c(O)c2ccccc2oc1=O`, the growth [1] was 79%, the growth [2] was 115% and the growth [3] was 93.9%. The growth [4] was 102%, the growth [5] was 106% and the growth [6] was 94.2%. It also gave a growth [7] of 112%, a growth [8] of 104% and a growth [9] of 102%.
With `Cc1cc(Oc2ccccc2)ccc1Nc1ncnc2ccc(-c3cnc(Cl)c(NS(C)(=O)=O)c3)cc12` the growth [1] was 14.2%, the growth [2] was 7.65% (active) and the growth [3] was 40.4%. For the same molecule, the growth [4] was 10.8%, the growth [5] was 40.1% and the growth [6] was -26.3% (active). The growth [7] was -23.5% (active), the growth [8] was 11.7% and the growth [9] was 54.6%.
